VP16 counter – counter-screen for ROR gamma inhibitors: Gal4-VP16 reporter. 310,000 tested, 3.5% active. AID 2546. Drosophila S2 Gal4-VP16 UAS-luciferase, luminescence, 20 h. Potency, µM (series often up to 53.6 µM), actives largely listed as inhibitors;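 further: Gal4-VP16 expression switched on by copper sulfate through the metallothionein promoter; nearly all actives have a fitted effect of over 50% in size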
RORgamma inh – ROR gamma (mouse) transcription inhibition; P51450; Drosophila S2 Gal4-RORgamma UAS-luciferase reporter, 20 h; Potency, µM (series often up to 53.6 µM), actives largely listed as inhibitors; 310,000 tested, 5.4% active; AID 2551; further: nearly all actives have a fitted effect of over 60% in size
Target sequence (P51450 whole entry, looked up, the tested form may be a part): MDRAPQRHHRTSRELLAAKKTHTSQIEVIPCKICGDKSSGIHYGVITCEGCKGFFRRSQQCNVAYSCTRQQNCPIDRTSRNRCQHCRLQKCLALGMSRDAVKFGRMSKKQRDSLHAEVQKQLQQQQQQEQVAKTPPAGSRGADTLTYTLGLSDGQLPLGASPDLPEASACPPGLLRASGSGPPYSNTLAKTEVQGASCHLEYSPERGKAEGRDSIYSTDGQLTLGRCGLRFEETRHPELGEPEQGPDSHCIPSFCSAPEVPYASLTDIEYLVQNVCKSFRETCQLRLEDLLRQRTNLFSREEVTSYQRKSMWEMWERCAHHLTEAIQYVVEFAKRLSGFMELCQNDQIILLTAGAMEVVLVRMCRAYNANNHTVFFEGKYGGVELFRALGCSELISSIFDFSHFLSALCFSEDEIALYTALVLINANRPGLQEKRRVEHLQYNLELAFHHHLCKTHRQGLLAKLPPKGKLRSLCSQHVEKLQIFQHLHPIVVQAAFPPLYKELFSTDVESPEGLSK
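Using a luciferase readout, inhibitors were identified by reduced reporter activity in Drosophila cells coexpressing a copper-inducible Gal4–ROR gamma fusion and UAS-driven Photinus luciferase, incubated 20 hr after 700 uM copper sulfate.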
IL1B secr inh – blocks inflammasome-driven IL-1 beta release; THP-1 LPS/ATP IL-1B secretion, AlphaLISA, 16 h; active compounds read low; activity change, % at 57.5 µM; 360,000 tested, 4.7% active; AID 743279; in the data active means activity change below about -50%; inconclusive means mostly about -30% to -49%
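Secreted IL-1B measured by AlphaLISA bead assay after 16 h compound exposure of THP-1 cells; compounds (final up to 57.5 uM) added 1 h before LPS (250 ng/mL) and ATP (1.25 mM) stimulation; lower signal means less secretion.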
DT40 TDP1 no CPT – qHTS for Inhibitors of human tyrosyl-DNA phosphodiesterase 1 (TDP1): qHTS in cells in absence of CPT; DT40 Tdp1-/- hTDP1 cells, no CPT, ATP luminescence, 48 h; Potency, µM (series often up to 46.2 µM), hits mostly inhibitors; 420,000 tested, 15% active; AID 686978, 2013; further: nearly all actives have a fitted effect of over 55% in size
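Stably hTDP1-transfected Tdp1-null chicken DT40 cells were treated with library compounds minus camptothecin and grown for at least 48 hr at 37 °C, after which cellular ATP was quantified by luminescence.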
TDP1 cell CPT – DT40-hTDP1 cell growth loss with CPT | chicken DT40 Tdp1-/-;hTDP1 cells + 20 nM CPT, ATP luminescence, 48 h | Potency, µM (top dose mostly 46.2 µM), actives largely listed as inhibitors | 420,000 tested, 12% active; further: nearly all actives have a fitted effect of over 55% in size
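Chicken DT40 Tdp1-/- cells stably complemented with human TDP1 were seeded at 400 cells/well in medium containing 20 nM camptothecin, exposed to pin-transferred compounds, and grown at 37 °C for at least 48 hr. Viability was read as ATP luminescence.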
ELG1 repair inh – ELG1-dependent DNA repair inhibition | HEK293T ELG1-luciferase reporter, luminescence, 16 h; DNA damage induced by 5-fluorouridine | AID 504467 | Potency, µM (doses to about 46.1 µM), usual class: inhibitors | 330,000 tested, 2.3% active; further: nearly all actives have a fitted effect of over 55% in size
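In this reporter screen, reduction of luminescence relative to DMSO vehicle indicated activity. Compounds and 5-fluorouridine were added together to 2,000 cells per well, incubated for 16 hr at 37 °C, then developed with ONE-Glo.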
Large screens that a line does not name were inactive. An excerpt weighted towards active compounds, which were near 21% of everything screened. Unless noted, the call rests on the fitted dose curve; in most records, active means well fitted curve in the direction sought with a large enough effect; inconclusive means small, poorly fitted or top-dose-only effect, or another doubt; inactive means no such curve, though single readings can be large; an effect the other way counts as inactive or inconclusive.

CC(=O)Nc1cccc(-c2ccnc3c2CC(C(=O)Nc2ccc4c(c2)OCO4)O3)c1 (stereo not given)	DT40 TDP1 no CPT 4.61µM, TDP1 cell CPT 2.91µM (no result: VP16 counter, RORgamma inh, ELG1 repair inh)
CCOC(=O)NCc1ccc2[nH]c(C)cc2c1	ELG1 repair inh inconclusive
COC(=O)C(C)NC(=O)N1CCN(c2nnc(C)c3c(C)n(-c4ccc(Cl)cc4)nc23)CC1 (stereo not given)	DT40 TDP1 no CPT 23.1µM, TDP1 cell CPT inconclusive (no result: VP16 counter, RORgamma inh, IL1B secr inh, ELG1 repair inh)
COC1OC(c2ccccc2)=C(c2cnc(N)nc2)c2ccc(F)cc21 (stereo not given)	none (no result: VP16 counter, RORgamma inh, ELG1 repair inh)
CCOC(=O)C1CCCN1C(=O)C1(NC(C)=O)CCCC1 (stereo not given)	none (no result: VP16 counter, RORgamma inh, ELG1 repair inh)
COc1ccc(NC(=O)c2oc3ccccc3c2NC(=O)c2cc3ccccc3o2)cc1	DT40 TDP1 no CPT 4.1µM, TDP1 cell CPT inconclusive (no result: VP16 counter, RORgamma inh, IL1B secr inh, ELG1 repair inh)
CCNCc1cc(Cl)c(OCc2ccccc2)c(OCC)c1	IL1B secr inh -93.4, DT40 TDP1 no CPT inconclusive, TDP1 cell CPT inconclusive, ELG1 repair inh inconclusive
Cc1cccc(-c2nc(SCC(=O)NCC3CCCO3)c3c(=O)n(C)c(=O)n(C)c3n2)c1 (stereo not given)	none (no result: VP16 counter, RORgamma inh, IL1B secr inh, ELG1 repair inh)
CCOC(=O)CNC(=O)CSc1nc(-c2ccc(C)cc2)ns1	IL1B secr inh -152
CC(C)[C@H]1CN=C2N(CCNC(=O)CCC3CCCCC3)[C@H](Cc3ccc(O)cc3)CN21	DT40 TDP1 no CPT 8.2µM, TDP1 cell CPT 13µM, ELG1 repair inh inconclusive
O=S(=O)(c1ccc2nc(Nc3ccccc3)ccc2c1)N1CCCCC1	IL1B secr inh -67, DT40 TDP1 no CPT 16µM, TDP1 cell CPT inconclusive
CN(C)/N=C/c1ccc(Sc2ccc([N+](=O)[O-])cc2[N+](=O)[O-])o1	VP16 counter inconclusive, RORgamma inh inconclusive, DT40 TDP1 no CPT 23µM, TDP1 cell CPT inconclusive, ELG1 repair inh inconclusive
Nc1nc(CN2CCN(c3ccccc3F)CC2)nc(Nc2ccccc2)n1	RORgamma inh inconclusive, DT40 TDP1 no CPT inconclusive, TDP1 cell CPT 23µM
O=C(c1ccccc1)N1N=C(c2ccccc2O)CC1c1ccccc1 (stereo not given)	DT40 TDP1 no CPT inconclusive, TDP1 cell CPT 21µM
COc1ccccc1/C=C/C=N/NC(=O)c1ccc2nc[nH]c2c1	none (no result: IL1B secr inh, DT40 TDP1 no CPT, TDP1 cell CPT)
O=C1CC(c2ccccc2)CC(O)=C1C=NCc1ccccc1Cl (stereo not given)	DT40 TDP1 no CPT 2.3µM, TDP1 cell CPT 2.3µM
O=C(CN1CCN(c2ccccn2)CC1)Nc1ccc(Cl)c(C(F)(F)F)c1	RORgamma inh inconclusive, DT40 TDP1 no CPT 18µM, TDP1 cell CPT 18µM, ELG1 repair inh inconclusive
CN1C[C@@H]2C(c3ccc(Cl)nc3)C3(c4ccccc4)CC2(C3)[C@H]1c1ccccc1 (stereo not given in full)	DT40 TDP1 no CPT 16µM, TDP1 cell CPT 21µM
Brc1ccc(OCc2ccccc2)c(CNCC2CCCO2)c1 (stereo not given)	DT40 TDP1 no CPT 18.4µM, TDP1 cell CPT inconclusive
CC1(C(=O)NS(=O)(=O)c2ccc3ccccc3c2)CCN1C(=O)Cc1ccc(-c2ccccc2)cc1 (stereo not given)	none (no result: VP16 counter, RORgamma inh, ELG1 repair inh)
CC(C)(C)c1ccc(NC(=O)c2ccc(=O)[nH]n2)cc1	TDP1 cell CPT inconclusive, ELG1 repair inh inconclusive
COc1ccc(NC(=O)Nc2c[nH]c(=O)[nH]c2=O)c(OC)c1	none (no result: VP16 counter, RORgamma inh, IL1B secr inh, ELG1 repair inh)
C[C@@H]1C[C@H]2C3C[C@H](F)C4=CC(=O)C=CC4(C)[C@@]3(F)[C@@H](O)CC2(C)[C@@]1(O)C(=O)COC(=O)C(C)(C)C (stereo not given in full)	DT40 TDP1 no CPT inconclusive (no result: VP16 counter, RORgamma inh, IL1B secr inh, ELG1 repair inh)
COc1ccc(CNCCc2ccccc2)cc1OCC(N)=O	none
CC(C)(C)c1ccc(S(=O)(=O)NC(=O)C2(C)CCN2C(=O)Cc2cccs2)cc1 (stereo not given)	none (no result: VP16 counter, RORgamma inh, ELG1 repair inh)
CCc1ccc(NC(=O)CSc2nc3c([nH]c4ccccc43)c(=O)n2-c2ccc(C)cc2)cc1	DT40 TDP1 no CPT inconclusive (no result: VP16 counter, RORgamma inh, IL1B secr inh, ELG1 repair inh)
CC(C)S(=O)(=O)c1csc(C(=O)NN)c1Cl	RORgamma inh 10µM
COc1c2occc2c(OC)c2c(=O)cc(C)oc12	DT40 TDP1 no CPT inconclusive, TDP1 cell CPT inconclusive
Cc1ccccc1NC(=S)NCc1ccc2c(c1)cc(C)n2C	VP16 counter 11µM, RORgamma inh 6.3µM, DT40 TDP1 no CPT 3.3µM, TDP1 cell CPT 2.9µM
COc1ccccc1CNc1ccnc(-c2ccccc2CN(C)C)n1	DT40 TDP1 no CPT inconclusive, TDP1 cell CPT inconclusive (no result: IL1B secr inh, ELG1 repair inh)
COc1ccc(-c2cc(C(=O)Nc3cc(Br)ccc3O)no2)cc1	DT40 TDP1 no CPT inconclusive, TDP1 cell CPT inconclusive, ELG1 repair inh inconclusive
C/C(=N/NC(=O)c1ccc(C)nc1)c1ccc2c(c1)CCCC2	RORgamma inh inconclusive, DT40 TDP1 no CPT 23µM, TDP1 cell CPT 15µM, ELG1 repair inh inconclusive
Cc1cc(Cn2nnnc2-c2ccncc2)cc(C)c1O	none
Cc1c(C(=O)NCc2ccc(Cl)cc2)sc2nc3n(c(=O)c12)CCCC3	DT40 TDP1 no CPT 16µM, TDP1 cell CPT inconclusive (no result: VP16 counter, RORgamma inh, IL1B secr inh, ELG1 repair inh)
O=C(NCCN1C(=O)S/C(=C\c2ccc(Cl)cc2Cl)C1=O)C1=COCCO1	IL1B secr inh inconclusive, DT40 TDP1 no CPT 12µM, TDP1 cell CPT 15µM (no result: VP16 counter, RORgamma inh)

Assay outcomes from PubChem BioAssay.
